Assay results from PMC7862700, “An all-to-all approach to the identification of sequence-specific readers for epigenetic DNA modifications on cytosine”.

How the values were obtained:
Assay in all cases: DAPPL (digital affinity profiling via proximity ligation, sequencing); 10 mM Tris-HCl pH 7.5, 50 mM NaCl, 1 mM DTT, 4% glycerol, room temperature, 30 min; GST-TFs on glutathione beads, 16-mer random dsDNA library, 0.1% formaldehyde crosslink after washing; high values mean tight binding
FLI1 = target: T1, FLI1 (Homo sapiens, UniProt Q01543 1-452); details: protein: recombinant; tags: N-terminal GST; dsDNA, one strand shown
T1 sequence: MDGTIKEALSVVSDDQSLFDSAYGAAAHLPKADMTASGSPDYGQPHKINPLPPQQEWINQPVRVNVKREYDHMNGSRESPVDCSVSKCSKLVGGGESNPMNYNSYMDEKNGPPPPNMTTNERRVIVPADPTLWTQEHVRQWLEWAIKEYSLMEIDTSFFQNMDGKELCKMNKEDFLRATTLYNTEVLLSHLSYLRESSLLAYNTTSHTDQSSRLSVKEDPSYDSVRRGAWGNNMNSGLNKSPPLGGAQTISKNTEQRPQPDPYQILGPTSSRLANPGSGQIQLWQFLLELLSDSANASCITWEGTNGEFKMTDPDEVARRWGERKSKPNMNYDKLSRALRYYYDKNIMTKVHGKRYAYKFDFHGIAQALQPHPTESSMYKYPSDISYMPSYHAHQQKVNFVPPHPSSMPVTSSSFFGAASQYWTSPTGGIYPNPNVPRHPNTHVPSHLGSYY
In short: (§1)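 Binding signal is given per hexamer as its read frequency for a factor divided by its frequency in the tag-only sample. GST-fused human transcription factors were expressed in yeast, captured on glutathione beads, barcoded with DNA and pooled with that sample, then incubated with 200 nmole of a 16-mer random double-stranded DNA library in Tris/NaCl/DTT/glycerol buffer for 30 min at room temperature. The pools were then washed, crosslinked, proximity-ligated, amplified by PCR and sequenced on an Illumina NextSeq500.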

ELK1 = target: T2, ELK1 (Homo sapiens, UniProt P19419 1-428); details: protein: recombinant; tags: N-terminal GST; dsDNA, one strand shown
T2 sequence: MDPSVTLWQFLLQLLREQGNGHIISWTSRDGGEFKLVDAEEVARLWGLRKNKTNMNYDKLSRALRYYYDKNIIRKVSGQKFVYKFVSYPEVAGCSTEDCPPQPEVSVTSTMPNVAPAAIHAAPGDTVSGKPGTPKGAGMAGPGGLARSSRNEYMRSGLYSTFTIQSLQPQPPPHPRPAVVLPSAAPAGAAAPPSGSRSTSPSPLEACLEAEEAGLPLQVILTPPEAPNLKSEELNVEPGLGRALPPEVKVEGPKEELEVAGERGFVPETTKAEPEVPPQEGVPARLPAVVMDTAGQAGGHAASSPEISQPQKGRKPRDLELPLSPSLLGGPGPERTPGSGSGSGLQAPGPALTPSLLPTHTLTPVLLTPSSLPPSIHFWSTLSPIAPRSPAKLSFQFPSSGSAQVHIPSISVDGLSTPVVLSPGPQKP
In short: as §1

GABPA = target: T3, GABPA (Homo sapiens, UniProt Q06546 1-454); details: protein: recombinant; tags: N-terminal GST; dsDNA, one strand shown
T3 sequence: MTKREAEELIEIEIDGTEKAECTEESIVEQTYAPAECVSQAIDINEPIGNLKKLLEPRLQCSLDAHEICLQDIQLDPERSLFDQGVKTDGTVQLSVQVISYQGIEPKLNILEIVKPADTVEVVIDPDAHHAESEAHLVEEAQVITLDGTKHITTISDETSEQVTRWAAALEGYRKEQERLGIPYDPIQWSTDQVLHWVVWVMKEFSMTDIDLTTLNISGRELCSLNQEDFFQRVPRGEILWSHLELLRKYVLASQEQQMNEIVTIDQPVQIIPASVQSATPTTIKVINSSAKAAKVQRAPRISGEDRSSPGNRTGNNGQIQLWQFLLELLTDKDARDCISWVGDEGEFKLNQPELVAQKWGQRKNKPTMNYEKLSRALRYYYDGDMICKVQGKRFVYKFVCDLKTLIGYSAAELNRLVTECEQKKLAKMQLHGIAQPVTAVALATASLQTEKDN
In short: as §1

ERG = target: T4, ERG (Homo sapiens, UniProt P11308 1-479); details: protein: recombinant; tags: N-terminal GST; dsDNA, one strand shown
T4 sequence: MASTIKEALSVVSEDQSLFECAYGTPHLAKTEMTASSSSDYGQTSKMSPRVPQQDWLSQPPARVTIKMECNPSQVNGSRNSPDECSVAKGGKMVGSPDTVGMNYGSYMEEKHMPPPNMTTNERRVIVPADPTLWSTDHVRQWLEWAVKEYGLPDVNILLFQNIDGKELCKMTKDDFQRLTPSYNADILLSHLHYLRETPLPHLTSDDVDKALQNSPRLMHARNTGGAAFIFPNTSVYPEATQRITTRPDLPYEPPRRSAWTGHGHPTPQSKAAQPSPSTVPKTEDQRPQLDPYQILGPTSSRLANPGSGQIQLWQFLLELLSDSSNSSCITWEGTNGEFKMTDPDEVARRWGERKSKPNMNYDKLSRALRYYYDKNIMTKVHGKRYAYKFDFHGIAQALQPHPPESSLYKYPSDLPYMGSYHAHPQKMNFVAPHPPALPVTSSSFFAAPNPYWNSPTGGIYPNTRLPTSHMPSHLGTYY
In short: as §1

ELF1 = ELF1 (Homo sapiens, UniProt P32519 1-619); details: protein: recombinant; tags: N-terminal GST; dsDNA, one strand shown
In short: as §1

EHF = target: T5, EHF (Homo sapiens, UniProt Q9NZC4 1-300); details: protein: recombinant; tags: N-terminal GST; dsDNA, one strand shown
T5 sequence: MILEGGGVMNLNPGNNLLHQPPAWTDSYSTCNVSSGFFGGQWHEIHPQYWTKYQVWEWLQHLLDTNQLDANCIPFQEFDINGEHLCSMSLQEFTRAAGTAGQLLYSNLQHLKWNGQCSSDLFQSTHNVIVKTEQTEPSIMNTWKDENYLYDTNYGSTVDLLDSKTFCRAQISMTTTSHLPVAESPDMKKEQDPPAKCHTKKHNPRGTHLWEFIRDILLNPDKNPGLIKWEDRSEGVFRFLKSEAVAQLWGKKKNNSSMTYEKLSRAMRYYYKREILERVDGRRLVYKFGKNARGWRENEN
In short: as §1

SPI1 = SPI1 (Homo sapiens, UniProt P17947 1-270); details: protein: recombinant; tags: N-terminal GST; dsDNA, one strand shown
In short: as §1

SPIB = SPIB (Homo sapiens, UniProt Q01892 1-262); details: protein: recombinant; tags: N-terminal GST; dsDNA, one strand shown
In short: as §1

ELK3 = target: T6, ELK3 (Homo sapiens, UniProt P41970 1-407); details: protein: recombinant; tags: N-terminal GST; dsDNA, one strand shown
T6 sequence: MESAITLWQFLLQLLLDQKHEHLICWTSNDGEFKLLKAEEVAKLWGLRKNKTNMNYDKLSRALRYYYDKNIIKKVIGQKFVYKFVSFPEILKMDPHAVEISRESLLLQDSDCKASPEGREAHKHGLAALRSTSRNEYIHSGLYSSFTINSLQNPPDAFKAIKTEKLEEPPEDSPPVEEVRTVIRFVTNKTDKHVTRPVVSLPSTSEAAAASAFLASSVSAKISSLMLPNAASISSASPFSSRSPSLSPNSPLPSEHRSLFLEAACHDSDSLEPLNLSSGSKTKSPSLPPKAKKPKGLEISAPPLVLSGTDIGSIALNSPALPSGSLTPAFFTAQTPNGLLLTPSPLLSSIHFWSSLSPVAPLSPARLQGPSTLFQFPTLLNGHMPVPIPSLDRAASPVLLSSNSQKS
In short: as §1

FEV = target: T7, FEV (Homo sapiens, UniProt Q99581 1-238); details: protein: recombinant; tags: N-terminal GST; dsDNA, one strand shown
T7 sequence: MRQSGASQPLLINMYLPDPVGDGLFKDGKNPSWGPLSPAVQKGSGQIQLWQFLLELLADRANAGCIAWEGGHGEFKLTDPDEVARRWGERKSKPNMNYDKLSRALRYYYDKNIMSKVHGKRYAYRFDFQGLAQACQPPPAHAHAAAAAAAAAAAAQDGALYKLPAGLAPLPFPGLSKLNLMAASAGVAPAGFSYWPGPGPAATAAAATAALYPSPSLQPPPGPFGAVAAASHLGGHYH
In short: as §1

ETV5 = ETV5 (Homo sapiens, UniProt P41161 1-510); details: protein: recombinant; tags: N-terminal GST; dsDNA, one strand shown
In short: as §1

HSF1 = HSF1 (Homo sapiens, UniProt Q00613 1-529); details: protein: recombinant; tags: N-terminal GST; chain copies: 3; dsDNA, one strand shown
In short: as §1

SPIC = target: T8, SPIC (Homo sapiens, UniProt Q8N5J4 1-248); details: protein: recombinant; tags: N-terminal GST; dsDNA, one strand shown
T8 sequence: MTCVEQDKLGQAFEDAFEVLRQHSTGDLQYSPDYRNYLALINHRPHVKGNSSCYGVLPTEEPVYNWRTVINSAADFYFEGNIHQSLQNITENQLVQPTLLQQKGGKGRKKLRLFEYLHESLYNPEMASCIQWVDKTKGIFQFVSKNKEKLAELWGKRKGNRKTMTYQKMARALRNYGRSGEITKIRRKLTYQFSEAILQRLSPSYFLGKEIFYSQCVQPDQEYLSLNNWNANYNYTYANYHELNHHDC
In short: as §1

ELF4 = ELF4 (Homo sapiens, UniProt Q99607 1-663); details: protein: recombinant; tags: N-terminal GST; dsDNA, one strand shown
In short: as §1

ELK4 = target: T9, ELK4 (Homo sapiens, UniProt P28324-2 1-405); details: protein: recombinant; tags: N-terminal GST; dsDNA, one strand shown
T9 sequence: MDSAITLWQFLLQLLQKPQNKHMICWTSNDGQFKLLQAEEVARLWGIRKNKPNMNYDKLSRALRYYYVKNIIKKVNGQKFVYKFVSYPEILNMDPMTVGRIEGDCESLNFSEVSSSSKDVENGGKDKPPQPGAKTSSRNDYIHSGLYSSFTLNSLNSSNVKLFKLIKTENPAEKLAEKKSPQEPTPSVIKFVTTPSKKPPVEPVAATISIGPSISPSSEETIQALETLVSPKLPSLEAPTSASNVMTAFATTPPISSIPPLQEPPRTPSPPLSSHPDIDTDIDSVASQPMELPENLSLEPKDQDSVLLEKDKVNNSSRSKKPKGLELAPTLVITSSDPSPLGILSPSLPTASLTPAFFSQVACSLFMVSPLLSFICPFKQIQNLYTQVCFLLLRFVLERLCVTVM
In short: as §1

ETV2 = target: T10, ETV2 (Homo sapiens, UniProt O00321 1-342); details: protein: recombinant; tags: N-terminal GST; dsDNA, one strand shown
T10 sequence: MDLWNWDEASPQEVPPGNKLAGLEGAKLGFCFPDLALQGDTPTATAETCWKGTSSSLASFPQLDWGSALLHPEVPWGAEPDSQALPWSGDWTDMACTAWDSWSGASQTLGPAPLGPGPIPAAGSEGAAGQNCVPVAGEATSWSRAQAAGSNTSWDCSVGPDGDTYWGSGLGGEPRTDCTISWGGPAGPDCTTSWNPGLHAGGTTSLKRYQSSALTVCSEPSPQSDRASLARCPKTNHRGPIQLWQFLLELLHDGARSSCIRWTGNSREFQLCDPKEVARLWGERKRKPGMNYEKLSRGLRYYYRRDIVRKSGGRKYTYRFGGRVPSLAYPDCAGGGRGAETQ
In short: as §1

ELF3 = target: T11, ELF3 (Homo sapiens, UniProt P78545 1-371); details: protein: recombinant; tags: N-terminal GST; dsDNA, one strand shown
T11 sequence: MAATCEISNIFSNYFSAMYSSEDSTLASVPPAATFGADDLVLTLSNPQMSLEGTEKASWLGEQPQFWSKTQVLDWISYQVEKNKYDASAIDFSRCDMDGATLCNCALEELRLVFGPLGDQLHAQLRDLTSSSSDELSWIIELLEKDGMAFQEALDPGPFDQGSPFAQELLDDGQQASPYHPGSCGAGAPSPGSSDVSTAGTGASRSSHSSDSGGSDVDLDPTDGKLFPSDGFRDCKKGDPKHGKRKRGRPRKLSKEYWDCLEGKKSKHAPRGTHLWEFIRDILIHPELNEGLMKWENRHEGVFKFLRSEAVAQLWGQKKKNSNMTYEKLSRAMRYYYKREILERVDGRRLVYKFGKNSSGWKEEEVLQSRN
In short: as §1

CRX = CRX (Homo sapiens, UniProt O43186 1-299); details: protein: recombinant; tags: N-terminal GST; dsDNA, one strand shown
In short: as §1

ETV1 = ETV1 (Homo sapiens, UniProt P50549 1-477); details: protein: recombinant; tags: N-terminal GST; dsDNA, one strand shown
In short: as §1

ETV1, sequence (P50549 whole entry): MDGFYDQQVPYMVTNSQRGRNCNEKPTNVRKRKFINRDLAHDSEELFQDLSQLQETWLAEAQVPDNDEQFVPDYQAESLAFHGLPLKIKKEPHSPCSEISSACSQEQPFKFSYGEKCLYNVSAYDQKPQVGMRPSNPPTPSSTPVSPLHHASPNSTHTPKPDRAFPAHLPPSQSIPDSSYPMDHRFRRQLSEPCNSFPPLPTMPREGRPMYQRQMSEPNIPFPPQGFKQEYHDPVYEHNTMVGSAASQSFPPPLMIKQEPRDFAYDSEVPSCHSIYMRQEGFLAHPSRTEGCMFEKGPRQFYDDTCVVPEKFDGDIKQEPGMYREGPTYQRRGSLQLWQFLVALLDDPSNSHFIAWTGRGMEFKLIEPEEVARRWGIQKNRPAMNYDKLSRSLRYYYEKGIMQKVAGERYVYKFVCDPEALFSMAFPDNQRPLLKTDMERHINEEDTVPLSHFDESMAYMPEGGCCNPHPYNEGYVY
SPIB, sequence (Q01892 whole entry): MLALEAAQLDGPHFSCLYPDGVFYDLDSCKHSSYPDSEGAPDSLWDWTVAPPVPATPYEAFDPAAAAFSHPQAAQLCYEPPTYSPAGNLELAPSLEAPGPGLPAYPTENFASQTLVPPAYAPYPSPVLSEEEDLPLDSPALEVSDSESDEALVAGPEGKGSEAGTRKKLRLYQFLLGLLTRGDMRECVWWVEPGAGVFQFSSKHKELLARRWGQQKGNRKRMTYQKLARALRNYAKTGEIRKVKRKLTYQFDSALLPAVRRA
ETV5, sequence (P41161 whole entry): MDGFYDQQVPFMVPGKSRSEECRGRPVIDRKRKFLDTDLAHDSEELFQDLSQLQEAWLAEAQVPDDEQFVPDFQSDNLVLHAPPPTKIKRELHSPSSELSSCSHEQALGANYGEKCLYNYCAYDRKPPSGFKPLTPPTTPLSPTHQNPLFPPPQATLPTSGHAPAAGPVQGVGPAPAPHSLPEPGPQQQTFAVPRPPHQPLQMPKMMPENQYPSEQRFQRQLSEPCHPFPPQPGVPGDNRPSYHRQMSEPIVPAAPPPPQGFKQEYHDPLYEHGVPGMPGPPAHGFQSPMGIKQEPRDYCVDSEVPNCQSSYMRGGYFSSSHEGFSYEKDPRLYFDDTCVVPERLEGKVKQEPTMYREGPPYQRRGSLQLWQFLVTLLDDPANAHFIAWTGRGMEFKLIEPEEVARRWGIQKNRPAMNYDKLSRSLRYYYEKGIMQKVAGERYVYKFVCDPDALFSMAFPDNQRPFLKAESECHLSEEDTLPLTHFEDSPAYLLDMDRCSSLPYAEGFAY
HSF1, sequence (Q00613 whole entry): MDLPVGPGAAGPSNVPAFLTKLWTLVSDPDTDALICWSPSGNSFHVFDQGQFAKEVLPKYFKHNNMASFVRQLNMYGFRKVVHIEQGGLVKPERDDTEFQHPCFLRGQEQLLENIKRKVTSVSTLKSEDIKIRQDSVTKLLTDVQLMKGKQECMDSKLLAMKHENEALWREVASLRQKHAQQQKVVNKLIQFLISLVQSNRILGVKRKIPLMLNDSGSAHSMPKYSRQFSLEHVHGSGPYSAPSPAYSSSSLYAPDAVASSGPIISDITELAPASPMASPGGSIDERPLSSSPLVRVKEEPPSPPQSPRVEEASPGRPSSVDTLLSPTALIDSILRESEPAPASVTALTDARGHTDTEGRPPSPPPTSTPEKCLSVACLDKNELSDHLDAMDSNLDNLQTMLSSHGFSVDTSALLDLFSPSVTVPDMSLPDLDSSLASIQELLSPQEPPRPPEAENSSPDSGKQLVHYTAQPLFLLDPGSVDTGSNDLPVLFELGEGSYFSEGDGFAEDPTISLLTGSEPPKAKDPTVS
ELF1, sequence (P32519 whole entry): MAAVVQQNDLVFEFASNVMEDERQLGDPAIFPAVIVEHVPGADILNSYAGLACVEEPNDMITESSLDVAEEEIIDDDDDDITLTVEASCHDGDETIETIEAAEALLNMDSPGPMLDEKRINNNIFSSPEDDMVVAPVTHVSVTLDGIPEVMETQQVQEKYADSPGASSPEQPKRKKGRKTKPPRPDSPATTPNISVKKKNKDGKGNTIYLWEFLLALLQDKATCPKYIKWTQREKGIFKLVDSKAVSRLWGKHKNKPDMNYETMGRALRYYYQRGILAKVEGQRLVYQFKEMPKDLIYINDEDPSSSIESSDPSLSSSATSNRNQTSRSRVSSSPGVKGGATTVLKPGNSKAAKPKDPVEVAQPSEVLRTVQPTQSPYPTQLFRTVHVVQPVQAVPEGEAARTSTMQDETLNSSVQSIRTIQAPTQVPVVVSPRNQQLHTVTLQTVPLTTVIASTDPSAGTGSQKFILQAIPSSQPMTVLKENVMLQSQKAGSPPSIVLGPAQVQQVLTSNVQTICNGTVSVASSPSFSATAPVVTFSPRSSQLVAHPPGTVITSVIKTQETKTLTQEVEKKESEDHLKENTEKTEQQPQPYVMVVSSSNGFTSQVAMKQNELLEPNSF
ELF4, sequence (Q99607 whole entry): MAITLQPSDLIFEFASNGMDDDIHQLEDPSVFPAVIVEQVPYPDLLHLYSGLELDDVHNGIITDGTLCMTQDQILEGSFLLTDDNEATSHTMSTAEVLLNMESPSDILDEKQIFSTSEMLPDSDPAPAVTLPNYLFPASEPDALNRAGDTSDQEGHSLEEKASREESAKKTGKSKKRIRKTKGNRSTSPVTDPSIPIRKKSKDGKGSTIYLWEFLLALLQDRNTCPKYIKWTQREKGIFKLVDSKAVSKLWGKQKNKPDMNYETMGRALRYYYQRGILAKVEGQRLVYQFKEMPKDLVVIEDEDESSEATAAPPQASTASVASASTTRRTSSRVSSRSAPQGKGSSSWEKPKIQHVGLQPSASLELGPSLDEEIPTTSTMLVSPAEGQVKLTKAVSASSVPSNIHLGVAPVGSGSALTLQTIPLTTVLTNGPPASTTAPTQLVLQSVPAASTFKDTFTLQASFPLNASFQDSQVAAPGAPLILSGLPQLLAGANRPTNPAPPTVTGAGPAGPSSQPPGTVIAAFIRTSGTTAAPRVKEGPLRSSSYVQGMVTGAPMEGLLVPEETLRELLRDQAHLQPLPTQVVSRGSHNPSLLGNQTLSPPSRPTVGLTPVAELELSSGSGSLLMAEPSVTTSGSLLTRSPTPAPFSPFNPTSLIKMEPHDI
CRX, sequence (O43186 whole entry): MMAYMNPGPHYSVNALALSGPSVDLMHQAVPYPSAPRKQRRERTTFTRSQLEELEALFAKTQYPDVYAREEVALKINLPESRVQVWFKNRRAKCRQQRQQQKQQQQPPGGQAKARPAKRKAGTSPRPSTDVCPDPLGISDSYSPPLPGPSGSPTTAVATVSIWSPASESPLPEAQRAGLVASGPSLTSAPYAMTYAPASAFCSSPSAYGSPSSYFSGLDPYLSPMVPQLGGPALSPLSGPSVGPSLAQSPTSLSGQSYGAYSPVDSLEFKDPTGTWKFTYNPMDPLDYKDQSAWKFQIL

ATTTCG was tested. Which binding signal (FLI1) did it give?
Its binding signal is 1.24 fold enrichment (6-mer frequency, TF over GST control).

And the binding signal (ELK1)?
The binding signal was 1.25 fold enrichment (6-mer frequency, TF over GST control).

What about the binding signal (GABPA) of the same sequence?
The binding signal was 1.29 fold enrichment (6-mer frequency, TF over GST control).

And the binding signal (ERG)?
The binding signal was 1.25 fold enrichment (6-mer frequency, TF over GST control).

And the binding signal (ELF1)?
The binding signal was 1.3 fold enrichment (6-mer frequency, TF over GST control).

And the binding signal (EHF)?
Its binding signal is 1.35 fold enrichment (6-mer frequency, TF over GST control).

What about the binding signal (SPI1) of the same sequence?
Its binding signal is 1.29 fold enrichment (6-mer frequency, TF over GST control).

And the binding signal (SPIB)?
Its binding signal is 1.37 fold enrichment (6-mer frequency, TF over GST control).

What about the binding signal (ELK3) of the same sequence?
The binding signal was 1.21 fold enrichment (6-mer frequency, TF over GST control).

What about the binding signal (FEV) of the same sequence?
The binding signal was 1.25 fold enrichment (6-mer frequency, TF over GST control).

What about the binding signal (ETV5) of the same sequence?
The binding signal was 1.26 fold enrichment (6-mer frequency, TF over GST control).

What about the binding signal (HSF1) of the same sequence?
Its binding signal is 1.63 fold enrichment (6-mer frequency, TF over GST control).

And the binding signal (SPIC)?
Its binding signal is 1.26 fold enrichment (6-mer frequency, TF over GST control).

And the binding signal (ELF4)?
The binding signal was 1.29 fold enrichment (6-mer frequency, TF over GST control).

What about the binding signal (ELK4) of the same sequence?
Its binding signal is 1.49 fold enrichment (6-mer frequency, TF over GST control).

What about the binding signal (ETV2) of the same sequence?
The binding signal was 1.22 fold enrichment (6-mer frequency, TF over GST control).

What about the binding signal (ELF3) of the same sequence?
Its binding signal is 1.2 fold enrichment (6-mer frequency, TF over GST control).

And the binding signal (CRX)?
The binding signal was 1.45 fold enrichment (6-mer frequency, TF over GST control).

And the binding signal (ETV1)?
Its binding signal is 1.34 fold enrichment (6-mer frequency, TF over GST control).
